# According to PubChem BioAssay (Tox21):
# “And” between values parts separate entries of the source, which are not always exact repeats. Equal entries are not always repeated. Values without a mark were called inactive. Records with an inconclusive call do not appear. Entries that show only a call come without a potency. The source made the active and inactive calls. Unless noted, the call rests on the fitted dose curve; in most records, active means well fitted curve in the direction sought with a large enough effect in the repeat runs; inconclusive means weak or mixed curves; inactive means no such curve, though single readings can be large; an effect the other way counts as inactive or inconclusive.
# Assays:
# [1] = qHTS assay to identify small molecule agonists of the hypoxia (HIF-1) signaling pathway - cell viability counter screen (AID 1224844; calls by dose curve; further: nearly all actives have a fitted effect of over 50% in size; further: potency means the concentration at half of the fitted maximal effect)
# Procedure, shortened: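 HRE-bla ME-180 cells in medium with 0.5% dialyzed FBS were preincubated 5 hrs at 37C, exposed to compounds for 17 hrs, then viability was read as CellTiter-Glo luminescence after 30 min at room temperature, in the reporter wells.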
# [2] = qHTS assay to identify small molecule agonists of H2AX (AID 1224845; active means well fitted activation curve with a large enough effect in the signal ratio in the repeat runs, not every such curve was filed as active; the % refers to the signal ratio; further: potency means the concentration at half of the fitted maximal effect)
# Procedure, shortened: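 Wild-type CHO-K1 cells, plated overnight, exposed 3hr at 37C to 15 concentrations (0.76% DMSO final). Lysed, then HTRF anti-pH2AX (S139) cryptate and anti-H2AX-d2 antibodies, 24 hr room temperature; 665/620 nm emission read.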
# [3] = qHTS assay to identify small molecule agonists of H2AX - cell viability counter screen (AID 1224847; calls by dose curve; further: nearly all actives have a fitted effect of over 30% in size; further: potency means the concentration at half of the fitted maximal effect; on activity change, negative = cytotoxicity: top concentration of the series differs between compounds)
# Procedure, shortened: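 CHO-K1 cells plated overnight at 37C, then exposed 3 h at 37C to compounds at 15 concentrations (0.76% DMSO final). Viability by CellTiter-Glo luminescence after 30 min at room temperature.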
# [4] = qHTS assay to identify small molecule antagonists of the estrogen related receptor (ERR) signaling pathway from Tox21 library (AID 1224848); further: nearly all actives have a fitted effect of over 50% in size; further: potency means the concentration at half of the fitted maximal effect
# Procedure, shortened: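 Luminescent reporter read-out (ONE-Glo) from NTP's ERR cell line after 18 h treatment at 37 C with DMSO-dissolved Tox21 compounds; cells pre-plated 6 h beforehand at 2,000 per well.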
# [5] = qHTS assay to identify small molecule agonists of the estrogen related receptor (ERR) signaling pathway from Tox21 library (AID 1224849; calls by dose curve; further: nearly all actives have a fitted effect of over 15% in size); conditions: ERR reporter cell line, ONE-Glo luciferase, 18 h
# Procedure, shortened: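 ERR reporter cell line (NTP) seeded, rested 6 h at 37 C/5% CO2, then pinned with Tox21 compounds in DMSO. After 18 h at 37 C, ONE-Glo luciferase luminescence was read following 30 min at room temperature.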
# [6] = qHTS RealTime-Glo MT Cell Viability Assay in HepG2 cells - 24 hour (AID 1224867); further: nearly all actives have a fitted effect of over 50% in size; further: potency means the concentration at half of the fitted maximal effect
# Procedure, shortened: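 Tox21 10K library screened in qHTS format on HepG2 cells carrying RealTime-Glo reagents. Compounds were added after a 5 h preincubation, and the luminescent signal from continuous culture was measured repeatedly during 40 h treatment.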
# [7] = qHTS RealTime-Glo MT Cell Viability Assay in HEK293 cells - 32 hour (AID 1224868); further: nearly all actives have a fitted effect of over 50% in size; further: potency means the concentration at half of the fitted maximal effect; on activity change, negative = cytotoxic: top concentration of the series differs between compounds
# Procedure, shortened: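 Luminescence generated by NanoLuc from substrate produced by living HEK293 cells served as the viability signal. Each value reflects the reading at its stated time point during continuous 40 h compound exposure at 37 C.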
# [8] = qHTS RealTime-Glo MT Cell Viability Assay in HepG2 cells - 40 hour (AID 1224870); further: nearly all actives have a fitted effect of over 50% in size; further: potency means the concentration at half of the fitted maximal effect
# Procedure, shortened: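 HepG2 cells (600/well) mixed with RealTime-Glo MT reagent, settled 5 h at 37 C/5% CO2 before compound addition. Nonlytic NanoLuc luminescence from viable-cell prosubstrate reduction read repeatedly during 40 h treatment at 37 C.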
# [9] = A CellTox Green Cytotoxicity Assay to monitor cytotoxicity in HEK293 cells - 0 hour (AID 1224869); further: nearly all actives have a fitted effect of over 50% in size; further: potency means the concentration at half of the fitted maximal effect
# Procedure, shortened: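 HEK293 cells premixed with CellTox Green dye were seeded at 600 cells/well and left 5 h at 37 C/5% CO2 before pin transfer of 23 nL compound in DMSO. Fluorescence from dye bound to dead-cell DNA was read during 40 h treatment.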
# [10] = qHTS assay to identify small molecule agonists of the hypoxia (HIF-1) signaling pathway (AID 1224846; active means well fitted activation curve with a large enough effect in the signal ratio in the repeat runs, not every such curve was filed as active; the % refers to the signal ratio)
# Procedure, shortened: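 HRE-bla ME-180 cells (beta-lactamase reporter under hypoxia response element) were plated at 2,000 cells/well in medium with 0.5% dialyzed FBS, rested 5 hrs, then given compounds in DMSO for 17 hrs at 37C, 5% CO2. Reporter induction was read with CCF4-AM FRET substrate.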
smiles,measurement,setting,value
Cc1c2ccccc2c(C)c2c1ccc1ccccc12,Potency,[1],inactive
same,Potency,[2],inactive
same,Potency,[3],inactive
same,Potency,[4],30.3 µM (active) and 61.1 µM (active)
same,"activity change, positive = activation",[5]; at 92.4 µM (top of the series),-83.3% and -76.1%
same,Potency,[6],inactive
same,Potency,[7],43.2 µM (active) and 24.5 µM (active)
same,Potency,[8],inactive
C#CC1(O)CC[C@H]2[C@@H]3CCC4=CCCC[C@@H]4[C@H]3CC[C@@]21C (some centres undefined),Potency,[1],21.9 µM (active) and 15.1 µM (active)
same,Potency,[2],inactive
same,Potency,[3],89.8 µM (active)
same,Potency,[4],61.1 µM (active) and 26.6 µM (active)
same,"activity change, positive = activation",[5]; at 42.5 µM (top of the series),-49.7%
same,"activity change, positive = activation",[5]; at 92.4 µM (top of the series),-45.9%
same,Potency,[6],21.3 µM (active)
same,Potency,[7],17.4 µM (active) and 19 µM (active)
same,Potency,[9],inactive
same,Potency,[8],49 µM (active) and 23.9 µM (active)
O=C(O)[C@H](O)[C@@H](O)[C@H](O[C@@H]1O[C@H](CO)[C@H](O)[C@H](O)[C@H]1O)[C@H](O)CO,Potency,[1],inactive
same,Potency,[2],inactive
same,Potency,[3],inactive
same,Potency,[7],inactive
same,Potency,[9],inactive
same,Potency,[8],inactive
c1ccc(C(O[C@@H]2CCCN(CCc3ccc4c(c3)OCO4)C2)c2ccccc2)cc1,Potency,[1],inactive
same,Potency,[2],inactive
same,Potency,[10],inactive
same,Potency,[6],inactive
same,Potency,[9],inactive
same,Potency,[8],inactive
CC(N=C(NC#N)Nc1ccncc1)C(C)(C)C (centres undefined),Potency,[1],inactive
same,Potency,[2],inactive
same,Potency,[3],inactive
same,Potency,[4],inactive
same,"activity change, positive = activation",[5]; at 42.5 µM (top of the series),-15.5%
same,Potency,[6],inactive
same,Potency,[7],inactive
same,Potency,[9],inactive
same,Potency,[8],inactive
CCN(CC)c1ccc2c(-c3ccc(S(=O)(=O)O)cc3S(=O)(=O)[O-])c3ccc(=[N+](CC)CC)cc-3oc2c1,Potency,[1],inactive
same,Potency,[10],inactive
same,Potency,[3],20.7 µM (active)
same,Potency,[4],35.5 µM (active)
same,"activity change, positive = activation",[5]; at 92.4 µM (top of the series),-38.9%
same,Potency,[6],inactive
same,Potency,[7],inactive
same,Potency,[9],inactive
CC(CCc1ccccc1)NCC(O)c1ccc(O)c(C(N)=O)c1 (centres undefined),Potency,[1],inactive
same,Potency,[2],inactive
same,Potency,[3],inactive
same,Potency,[7],inactive
same,Potency,[9],inactive
C[Si](Cl)(c1ccccc1)c1ccccc1,Potency,[1],inactive
same,Potency,[2],inactive
same,Potency,[10],inactive
same,"activity change, positive = activation",[5]; at 92.4 µM (top of the series),-19%
same,Potency,[6],inactive
same,Potency,[9],inactive
same,Potency,[8],inactive
C=C(CC)C(=O)c1ccc(OCC(=O)O)c(Cl)c1Cl,Potency,[1],19.4 µM (active) and 21.3 µM (active)
same,Potency,[2],inactive
same,Potency,[4],68.1 µM (active)
same,"activity change, positive = activation",[5]; at 42.5 µM (top of the series),-17.8%
same,"activity change, positive = activation",[5]; at 92.4 µM (top of the series),-55%
same,Potency,[6],inactive
same,Potency,[7],inactive
same,Potency,[9],inactive
O=C(O)CN(CCN(CC(=O)O)CC(=O)O)CC(=O)O,"activity change, negative = cytotoxicity",[1],-5.67% [at 2.72 µM]
same,Potency,[2],4.52 µM (active)
same,"activity change, negative = cytotoxicity",[3],-5.08% [at 5.43 µM]
same,"activity change, negative = cytotoxicity",[6],3.3% [at 2.72 µM]
same,"activity change, negative = cytotoxic",[7],9.19% [at 2.72 µM]
same,Potency,[9],1.96 µM (active)
same,"activity change, negative = cytotoxic",[8],12.4% [at 2.72 µM]
Cc1cc(-n2nc3ccc(Cl)cc3n2)c(O)c(C(C)(C)C)c1,Potency,[1],inactive
same,Potency,[2],inactive
same,Potency,[3],inactive
same,Potency,[4],inactive
same,"activity change, positive = activation",[5]; at 42.5 µM (top of the series),2.34%
same,Potency,[6],inactive
same,Potency,[7],inactive
CCCCCCCCCCCCCC[N+](C)(C)C,Potency,[1],42.2 µM (active)
same,Potency,[2],inactive
same,Potency,[3],38.8 µM (active) and 50.4 µM (active)
same,Potency,[4],2.64 µM (active) and 4.32 µM (active) and 8.41 µM (active)
same,"activity change, positive = activation",[5]; at 42.5 µM (top of the series),-50%
same,"activity change, positive = activation",[5]; at 92.4 µM (top of the series),-78.5% and -74.4%
same,Potency,[6],11.9 µM (active) and 21.8 µM (active) and 23.9 µM (active)
same,Potency,[7],9.44 µM (active) and 12.3 µM (active) and 2.13 µM (active)
same,Potency,[9],inactive
same,Potency,[8],7.5 µM (active) and 17.4 µM (active) and 23.9 µM (active)
OC1CCC(C2CCCCC2)CC1 (centres undefined),Potency,[1],inactive
same,Potency,[2],inactive
same,Potency,[10],inactive
same,Potency,[4],inactive
same,"activity change, positive = activation",[5]; at 92.4 µM (top of the series),-1.53%
same,Potency,[6],inactive
same,Potency,[7],inactive
same,Potency,[9],inactive
